PfGluPho inh = PfG6PD enzyme inhibitors, primary screen, biochemical, fluorescence intensity, uHTS; glucose-6-phosphate dehydrogenase-6-phosphogluconolactonase (Plasmodium falciparum 3D7); PfGluPho enzyme, NADPH resazurin-diaphorase fluorescence; inhibition, % at 20 µM; 0.78% of 350,000 active;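 active = inhibition reaching at least a set limit at 20 µM in the primary screen, cut at about 59% in these data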;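 note: 0% = DMSO wells with substrate and 100% = DMSO wells lacking glucose-6-phosphate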
M18AAP inhibitor = PfM18AAP inhibitors, malaria aminopeptidase, primary screen, biochemical, QFRET, recombinant enzyme; M18 aspartyl aminopeptidase (Plasmodium falciparum 3D7); H-Glu-NHMec fluorogenic cleavage; inhibition, % at 7.35 µM; 1.2% of 290,000 active;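 active = inhibition above the campaign mean inhibition over all tested compounds plus 3 SD, cut at about 28% in these data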;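 note: 0% = plate median of test compound wells and 100% = 2 mM ZnCl2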
A3A deaminase = APOBEC3A ssDNA deaminase inhibitors, primary screen, selectivity assay for APOBEC3G inhibitor project, biochemical, FAM/TAMRA oligo cleavage fluorescence; DNA dC->dU-editing enzyme APOBEC-3A (Homo sapiens), P31941; recombinant A3A, FAM/TAMRA ssDNA deamination fluorescence; inhibition, % at 20 µM; 0.41% of 330,000 active;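 active = at least 40% inhibition at 20 µM here, with at most 30% in a related deaminase screen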;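 note: plate controls were A3A with DMSO for no effect and wells lacking A3A enzyme for full effect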
Target sequence (P31941 whole entry, looked up): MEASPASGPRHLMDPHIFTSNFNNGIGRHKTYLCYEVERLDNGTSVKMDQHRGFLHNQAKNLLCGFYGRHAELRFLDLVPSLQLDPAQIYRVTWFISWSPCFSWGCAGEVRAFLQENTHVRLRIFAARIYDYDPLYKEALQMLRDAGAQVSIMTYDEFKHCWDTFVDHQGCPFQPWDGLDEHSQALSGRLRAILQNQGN
CR mimetic SO = reduction of superoxide in aged yeast, primary screen, HTS; superoxide response (% of plate mean), % at 10 µM; 0.18% of 330,000 active; S. cerevisiae aged cells, superoxide DHE fluorescence; active compounds read low;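 active = superoxide response under a set limit, about three screen SD below normal, cut at about 65% in these data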;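 note: yeast aged for seven days with compound at 30 °C before DHE staining; 100% = average MFI of all compound-treated wells on the plate with controls excluded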
APOBEC3G inh = APOBEC3G DNA deaminase inhibitors, primary screen, biochemical, fluorescence, single-stranded DNA substrate, uHTS; DNA dC->dU-editing enzyme APOBEC-3G (Homo sapiens), Q9HC16; recombinant A3G, ssDNA deamination FAM/TAMRA fluorescence; inhibition, % at 20 µM; 0.28% of 330,000 active; AID 493012, 2011;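 active = inhibition of at least 40% at 20 µM, with no more than 30% in the related APOBEC3A deaminase screen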;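 note: plate controls were DMSO wells with A3G for no effect and wells lacking A3G enzyme for full effect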
Target sequence (Q9HC16 whole entry, looked up): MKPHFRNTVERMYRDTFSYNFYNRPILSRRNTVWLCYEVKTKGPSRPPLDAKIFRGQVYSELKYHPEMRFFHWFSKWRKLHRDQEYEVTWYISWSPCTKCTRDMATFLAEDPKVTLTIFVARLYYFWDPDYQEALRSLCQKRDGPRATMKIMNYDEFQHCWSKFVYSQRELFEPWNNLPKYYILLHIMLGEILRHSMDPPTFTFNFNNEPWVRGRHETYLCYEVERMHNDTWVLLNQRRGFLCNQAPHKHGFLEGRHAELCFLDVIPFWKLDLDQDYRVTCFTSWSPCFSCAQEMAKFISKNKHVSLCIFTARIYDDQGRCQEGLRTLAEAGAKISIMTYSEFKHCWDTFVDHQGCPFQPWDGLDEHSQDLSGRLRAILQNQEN
A3A conf = APOBEC3A deaminase inhibitors, retest, confirmation, selectivity assay for APOBEC3G inhibitor project, biochemical, single concentration, fluorescence readout. shares compounds with A3A deaminase. recombinant A3A, ssDNA deaminase UDG fluorescence assay. inhibition, % at 20 µM. 63% of 1,400 active. AID 493151, 2011;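 active = inhibition reaching a set limit, 80% of the first screen's cutoff, at 20 µM in any replicate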;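 note: plate controls were DMSO wells with A3A for no effect and wells lacking A3A enzyme for full effect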
UDG A3A counter = E. coli UDG inhibitors, confirmation, counter-screen for APOBEC3A inhibitor project, biochemical, single concentration, fluorescence, FAM/TAMRA oligo. shares compounds with A3A deaminase. UDG counterscreen, FAM/TAMRA uracil oligo fluorescence. inhibition, % at 20 µM. 1,000 tested, under 10 active. AID 504714, 2011; call rule not given here
* marks the source's active call; other numbers are inactive results; . = no result shown. Most compounds without a hit are left out; they make up all but 2.4% or so of the library.

SMILES	PfGluPho inh	M18AAP inhibitor	A3A deaminase	CR mimetic SO	APOBEC3G inh	A3A conf	UDG A3A counter
CCN1CCN(c2ccc(S(=O)(=O)N3CCCCC3)cc2NC(=O)/C=C/c2ccc([N+](=O)[O-])cc2)CC1	6	.	40*	104	12	18	.
C[n+]1ccccc1/C=C/c1ccccc1Cl	14	-15	81*	94	14	67*	-3
Oc1c(C(c2ccccc2)N2CCCCC2)ccc2ccccc12 (stereo unspecified)	50	.	.	.	.	.	.
CC(=O)OC(COC1C[C@@H]2CC[C@@]1(C)C2(C)C)C[N+]1(C)CCCCC1 (stereo partly specified)	-3	-13	48*	105	15	70*	-3
NC(=O)C[n+]1cccc2ccccc21	-3	-3	43*	106	3	59*	1
Cc1ccc(Cl)cc1NC(=S)N(C)N	-7	17	-1	97	2	.	.
CC[N+](C)(CC)CCC(c1ccccc1)C1CCCCC1 (stereo unspecified)	-5	-4	48*	108	10	67*	-2
CCOC(=O)c1c(NC(=O)Cn2nc(C(F)(F)F)cc2C)sc(C)c1C	4	-4	45*	114	-6	1	4
O=c1[nH]c(C2C3CC4CC(C3)CC2C4)nc2ccccc12 (stereo unspecified)	-13	-10	49*	96	-4	-10	-2
CN1CCN(c2nc(-c3ccccc3Cl)nc3ccccc23)CC1	-9	-8	-4	106	-8	.	.
O=C(CNC(=O)c1cccc(Cl)c1)NCCCSc1ccccc1	6	.	-1	100	-11	.	.
O=C1CC(N2CCCCCC2)C(=O)N1c1ccc2c(c1)OCO2 (stereo unspecified)	7	-6	0	107	2	.	.
C=CCN=C1N[C@@H](c2cccc(C(F)(F)F)c2)C(C(=O)OC)=C(C)N1CC	0	-3	50*	105	7	71*	-2
C[N+](C)(C)CCCN(Cc1ccc2c(c1)OCO2)C(=O)NC1CCCCC1	7	6	56*	108	21	72*	-2
COc1ccccc1N(CC(=O)NCc1ccc2c(c1)OCO2)C(=O)CCC(=O)Nc1nccs1	-10	-7	4	97	-4	.	.
Oc1cccc(C=NNc2ccccn2)c1	6	.	.	.	.	.	.
O=C(CSc1nc2ccccc2c(=O)n1-c1ccccc1)NCC1CCCO1 (stereo unspecified)	-4	-2	50*	105	18	71*	-2
Cc1c(C(=O)OC(C)C(C)C[N+](C)(C)C)oc2ccccc12 (stereo unspecified)	-21	3	83*	103	24	81*	-3
Cc1ccc(C(=O)CSc2nc3cc(S(=O)(=O)N4CCOCC4)ccc3o2)cc1	21	12	-9	116	-6	.	.
COC(=O)C1C(=O)C=C(Nc2ccc(F)cc2F)CC1c1ccc(OC)cc1 (stereo unspecified)	-5	-3	-2	104	-2	.	.
CC(=O)Nc1cccc(C(=O)N2CCN(S(=O)(=O)c3ccc(C4CCCCC4)cc3)CC2)c1	7	.	.	.	.	.	.
CC(=O)c1cccc(OC(=O)c2ccc3c(=O)n4c(nc3c2)CCC4)c1	-6	.	65*	85	21	47*	-2
CSc1nc(-c2ccco2)nn1C(=O)Cc1ccccc1	-6	-4	94*	87	-3	-2	-3
O=C(Nc1ccc(Cl)cc1)c1cc2c(cc1O)[nH]c1ccccc12	38	0	-3	95	-4	.	.
Cc1ccc2ccccc2c1NC(=O)CNCc1ccccc1	18	.	.	.	.	.	.
SMILES	PfGluPho inh	M18AAP inhibitor	A3A deaminase	CR mimetic SO	APOBEC3G inh	A3A conf	UDG A3A counter
C=CCN=C1N[C@@H](c2ccccc2)C(C(=O)OC)=C(C)N1CC	9	-3	66*	103	23	58*	2
CC(C)c1ccccc1NC(=S)NC(C)c1ccccc1 (stereo unspecified)	-8	-4	-4	87	-7	.	.
CCOc1ccc(NC(=O)C2CCCN2C(=O)Oc2ccccc2)cc1 (stereo unspecified)	-13	5	73*	95	20	78*	-2
O=c1c(O)c(-c2ccccc2)oc2cc(O)cc(O)c12	-30	.	0	71	-5	.	.
N#Cc1ccsc1NC(=O)C1CCN(C(=O)c2ccc(Cl)cc2)CC1	45	.	2	98	3	.	.
CC(=O)[C@]1(O)Cc2c(O)c3c(c(O)c2[C@@H](O[C@H]2C[C@H](N)[C@H](O)[C@H](C)O2)C1)C(=O)c1ccccc1C3=O	-24	.	41*	111	20	46*	-2
CC(NC(=S)Nc1ccc(F)cc1)c1ccccc1 (stereo unspecified)	-4	10	88*	96	-4	10	11
COc1ccccc1NC(=O)COc1ccc(Br)cc1CO	-7	1	-1	111	-7	.	.
CSC1=NC2C(N1)N(C)C(=O)N2C (stereo unspecified)	1	-14	58*	113	20	21	.
O=c1oc2cc(O)c(Cl)cc2c2ccccc12	-23	5	-4	104	-8	.	.
CC[n+]1c(/C=C2\Sc3ccccc3N2C)ccc2cccc(C)c21	20	1	.	.	.	.	.
N#Cc1cccc(NC(=O)CCc2ccc(S(=O)(=O)N3CCOCC3)cc2)c1	-29	.	0	93	-8	.	.
N#Cc1ccc(CN2CCN(C(=O)Cn3nc(C(N)=O)c4ccccc4c3=O)CC2)cc1	-14	2	58*	101	6	25	.
CN(C)/C=N/S(=O)(=O)c1ccc(Cl)c(Cl)c1	3	4	-1	110	-5	.	.
Cc1ccc[n+](CC(=O)Nc2cc(C(F)(F)F)ccc2N2CCOCC2)c1	1	-14	48*	103	11	65*	3
COC(=O)C1=C(C)N(Cc2ccccc2)C(=NCCCCO)N[C@H]1CCc1ccccc1	8	1	44*	100	4	67*	-3
S=c1[nH]c2cc3c(cc2[nH]1)OCCO3	19	-1	-4	92	17	.	.
CCOC(=O)C1=C(C)NC(SC)=NC1c1ccc(OC)cc1 (stereo unspecified)	9	-6	22	104	17	.	.
